Bioassay records from PubChem BioAssay.
LASV entry inh – Lassa virus entry inhibition. Lassa virus pseudotype entry inhibition, cell reporter. Potency, µM (titrated, usually from 37.9 µM), for inactives: top-dose activity change, negative = inhibition, hits mostly inhibitors. 300,000 tested, 1.2% active; calls by dose curve; tested in HEK293 cells; also: potency is read from the fitted curve at half-maximal effect; nearly all actives have a fitted effect of over 50% in size
FMDV antiviral – antivirals against foot and mouth disease virus; FMDV antiviral cell-based qHTS; Potency, µM (doses to about 57.9 µM), for the others: at the top dose activity change, negative = inhibition, usual class: inhibitors; 410,000 tested, 1.2% active; AID 1159524; calls by dose curve; tested in HEK293T cells; also: read-out not given here; potency is read from the fitted curve at half-maximal effect; nearly all actives have a fitted effect of over 45% in size
HCMV inh – inhibitors of human cytomegalovirus; activity change, negative = inhibition, % at 57.5 µM; 410,000 tested, 4.5% active; HFF cells, HCMV-luciferase reporter, 72 h; stronger effect = lower value; in the data active = activity change below about -60%; inconclusive = no clear call, values can overlap the other calls; inactive = above about -39%
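Steps: HFFs plated, 16 h 37C; compounds added; HCMV-luciferase added to MOI 1 PFU/cell; 72 h 37C; OneGlo reagent, 5 min room temperature; luminescence read, normalized to controls.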
MARV entry inh – blocks Marburg virus binding to or entry into cells; Marburg virus pseudotyped entry inhibition, cell reporter; 300,000 tested, 1.8% active; AID 540276; Potency, µM (top dose mostly 37.8 µM), for the others: at the highest dose activity change, negative = inhibition, actives largely listed as inhibitors; calls by dose curve; tested in HEK293 cells; also: potency is read from the fitted curve at half-maximal effect
The depositor's hits bear a star; u = inconclusive; x = not tested or not shown; [ ] = another dose, or the depositor's remark. A selection: hits, their analogues and other compounds. The true share with any hit is near 6.2%. % is scaled to controls: 0 for no effect and ±100 for the full control effect.

SMILES	LASV entry inh	FMDV antiviral	HCMV inh	MARV entry inh
C=C(c1ccccc1C)[n+]1ccccc1	17%	-5%	9	-11%
COC(=O)C1=C(c2ccc(F)cc2OCc2ccccc2)C[C@@H]2CC[C@H]1N2C(=O)NCc1ccco1	x	u	-2	x
CCN1C(=C(C#N)C#N)C=Cc2cc(C)ccc21	7%[46.1 µM]	6%	-21	-17%[46.1 µM]
C[C@H](O)CON1C(=O)c2ccccc2C1=O	x	x	x	17%[14.2 µM]
COc1ccccc1N(C)S(=O)(=O)c1ccc(C(=O)Nc2cccc(S(=O)(=O)N3CCOCC3)c2)cc1	x	25µM*	u	x
Cc1nc2c(OCc3ccc(C#N)cc3)cccn2c1N(C)Cc1cccs1	x	28µM*	-12	x
CC(=O)N1c2ccc(S(=O)(=O)N3CCC(C(=O)Nc4cccc(Cl)c4C)CC3)cc2CC1C (stereo unspecified)	-7%[46.1 µM]	u	-29	x
Cc1cccc(C(=O)Nc2ccc(C(=O)/C=C/c3cccnc3)cc2)c1	u	-22%	18	u
O=C1C2C(c3ccccc3)CC=CC2[C@H](c2ccc(C(F)(F)F)cc2)N1Cc1ccccc1 (stereo partly specified)	x	0%	-85*	x
CCN(CC)S(=O)(=O)c1ccc(-c2ccc(S(=O)(=O)N(CC)CC)cc2)cc1	u	u	-64*	u
COC(=O)C1=C(C)N(CCc2ccccc2)C(=O)C1	13%	7%	-29	2%
CCn1c(=O)cc(OCC(=O)N(C)c2ccc(OC)cc2)c2ccccc21	-1%[46.1 µM]	-15%	-72*	-14%[46.1 µM]
COc1ccc2[nH]cc(CCNC(=O)Cc3c(F)cccc3Cl)c2c1	-15%	-14%	-16	-2%
O=C(Nc1ccc(Nc2ccccc2)cc1)C(Cl)Cl	u	13%	-64*	u
CCOc1ccc(Nc2ccc3nonc3c2[N+](=O)[O-])cc1	4%	-24%	u	u
NC(=O)c1ncc(C(F)(F)F)cc1Oc1ccc(C(F)(F)F)cc1	2%	0%	-6	-6%[46.1 µM]
O=C(CSc1ccc(-c2ccncc2)nn1)N1CCCCC1	-16%	-12%	-17	-14%[46.1 µM]
COc1ccccc1/C=C1\SC(=S)N(CCC(=O)N2CCCCC2CCO)C1=O (stereo unspecified)	-12%[46.1 µM]	0%	-77*	u
CCCCCCc1cc2cc(-c3nnc(-c4ccccc4O)o3)c(=O)oc2cc1O	-1%	u	-104*	19%
O=C1COc2ccc(C(=O)CSc3nc4ccccc4c(=O)n3-c3ccc(Cl)c(Cl)c3)cc2N1	-13%	18%	-81*	u
CC1CC(C)(C)NC(=S)N1CCC(=O)NCc1ccc(Cl)cc1 (stereo unspecified)	-20%	-2%	42	15%[46.1 µM]
CC1=CC(C)(C)N(S(=O)(=O)c2ccc(F)cc2)c2ccccc21	-23%	u	-29	u
Fc1cccc2sc(Nc3nc4cc5c(cc4s3)OCCO5)nc12	u	-24%	21	u
C=CCn1c(SCc2ccc(C(=O)Nc3nccs3)cc2)nnc1-c1ccc(C)c(Cl)c1	11µM*	28µM*	-94*	u
O=C(COc1ccccc1)NCC(=O)Nc1ccc(S(=O)(=O)NCc2ccco2)cc1	-8%	-17%	-103*	4%
SMILES	LASV entry inh	FMDV antiviral	HCMV inh	MARV entry inh
CC(C)(C)c1ccc(CC(=O)N2CCC2(C)C(=O)Nc2cnc3ccccc3c2)cc1 (stereo unspecified)	x	20µM*	u	x
Nc1c(C(=O)NCc2ccco2)c2nc3ccccc3nc2n1CCc1ccccc1	u	-5%	-69*	-37%
COc1cccc(/C=N/Nc2snc(SC)c2C#N)c1O	u	u	-98*	u
O=C(CCc1ccccc1)Nc1ccnn1C1CCN(Cc2ncc[nH]2)CC1	22%[46.1 µM]	-21%	9	u
OC[C@@H]1CN(Cc2ccccc2)C[C@H](n2cnc3c(NC4CC4)ncnc32)O1	x	-12%	46	x
O=C(CSCC(=O)c1ccc([N+](=O)[O-])cc1)c1ccc([N+](=O)[O-])cc1	x	-16%	x	x
Cc1cc(C(=O)Cn2cc(C(F)(F)F)ccc2=O)c(C)n1-c1ccccc1	u	5%	-35	u
O=C(N/N=C/c1ccc(-c2cccc([N+](=O)[O-])c2)o1)[C@H]1C[C@@H]1c1ccccc1	4µM*	-22%	u	4%
O=[N+]([O-])c1ccc2c(c1)S(=O)(=O)C=C2	3.3µM*	32µM*	x	u
CC(C)(CS(=O)(=O)[O-])NC(=O)CC[N+](C)(C)CCO	3%	-16%	61	2.8µM*
COc1ccc(CNC(=O)OCc2nccnc2C(=O)Nc2ccc(Br)cn2)cc1	x	u	-2	x
COc1ccccc1-n1cnnc1SC(C)C(=O)Nc1ccc(NC(C)=O)cc1 (stereo unspecified)	u	7%	8	8%[46.1 µM]
CC(=O)Nc1ccc(NC(=O)c2ccc3c(c2)N(Cc2cccc(Cl)c2)C(=O)c2ccccc2S3=O)cc1 (stereo unspecified)	u	-22%	-95*	x
COc1ccc(NC(=O)C2Cc3c(-c4ccc(NC(C)=O)cc4)ccnc3O2)cc1OC (stereo unspecified)	x	-14%	-36	x
CCCOC(=O)c1ccc(Oc2c(-c3ccc(OCC)cc3O)n[nH]c2C)cc1	u	x	-98*	u
CC1CCN(CCCNC(=O)c2cn(C)c3ccc(S(=O)(=O)N4CCCC4)cc3c2=O)CC1	26%	3%	-108*	-13%
CCCSCC(=O)Nc1ncc2c(n1)-c1ccccc1CC2	u	18%	-95*	8%[46.1 µM]
COc1ccc(/C=C2\SC(=O)NC2=S)cc1OC	7%	5%	21	u
CO/N=C\CC(=O)Nc1ccc(Oc2ccccc2)cc1	u	-3%	-70*	u
CCC(C)(C)n1nnnc1CN(Cc1ccc(Cl)cc1)Cc1ccco1	-9%	u	-64*	u
Cc1ccc(S(=O)(=O)N2CCOCC2)cc1C(=O)N1CCN(c2ccc(C(F)(F)F)cn2)CC1	u	u	-76*	u
COC(=O)c1ccc(C(NC(=O)OCc2ccccc2)/C(F)=C/[C@@H](C)C(=O)NCc2ccc(OC)c(OC)c2)cc1 (stereo partly specified)	15µM*	u	-11	u
COc1ccc(NC(=O)CN(Cc2ccccc2)Cc2ccccc2)cc1S(N)(=O)=O	0%	46%	-62*	-8%
COc1cc2c(NCCCCCO)ncnc2c(OC)c1OC	x	-23%	-35	x
CC(NC(=O)c1cccc(Br)c1)c1ccccc1 (stereo unspecified)	-13%	-15%	-70*	u
C=C1C(O)[C@@H]2O[C@]3(CC[C@H](/C=C/C(C)[C@@H]4CC(C)=CC5(O[C@H](C[C@@](C)(O)C(=O)O)CCC5O)O4)O3)CC[C@H]2O[C@@H]1C(O)CC(C)[C@H]1OC2(CCCCO2)CCC1C (stereo partly specified)	x	1µM*	x	x
N#C/C(=N\Nc1cccc(C(F)(F)F)c1)C(=O)c1ccsc1	x	12%	-97*	x
Cc1cc(NC(=O)Cc2ccccc2)c2ccccc2n1	x	u	-86*	x
CCn1c(-c2cccc(Cl)c2)n[nH]c1=S	6%	-16%	-40	4%
CCOC(=O)CC1(NC(=O)C2CCC(=O)N(C3CC3)C2)CCCCC1 (stereo unspecified)	x	0%	-3	x
